Values joined by “and” are separate entries in the source; they are usually repeats but may differ in a detail not shown here. Equal entries are not always repeated. Inconclusive results are not listed. Where a call stands in place of a potency, no number is given. Some compounds were tested as several samples or in several runs, with calls that do not always agree. Active and inactive are the calls of the source. Unless noted, calls come from the whole dose curve; as a rule, active = well fitted curve in the direction sought with a large enough effect in the repeat runs; inconclusive = weak or mixed curves; inactive = no such curve, though single readings can be large; an effect the other way counts as inactive or inconclusive.
Assays:
[1] = qHTS assay to identify small molecule agonists of H2AX (AID 1224845; active = well fitted activation curve with a large enough effect in the signal ratio in the repeat runs, not every such curve was filed as active; the % refers to the signal ratio; note: potency is the fitted concentration of half-maximal effect)
Outline: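 Wild-type CHO-K1 cells plated overnight, then exposed 3 hr at 37C to compounds at 15 concentrations (0.76% DMSO). Lysed, then HTRF anti-pH2AX(S139)-cryptate/anti-H2AX-d2 detection after 24 hr at room temperature; emissions 665 and 620 nm.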

[2] = qHTS assay to identify small molecule agonists of the hypoxia (HIF-1) signaling pathway (AID 1224846; active = well fitted activation curve with a large enough effect in the signal ratio in the repeat runs, not every such curve was filed as active; the % refers to the signal ratio)
Outline: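 Agonist mode reporter screen. ME-180 cells stably expressing bla under HRE control received test compounds in DMSO for 17 hrs (37C, 5% CO2), and beta-lactamase activity was then detected with the CCF4-AM FRET substrate.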

[3] = qHTS assay to identify small molecule agonists of H2AX - cell viability counter screen (AID 1224847; calls by dose curve; note: nearly all actives have a fitted effect of over 30% in size; note: potency is the fitted concentration of half-maximal effect)
Outline: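 CHO-K1 cells plated overnight at 37C, then exposed 3 h at 37C to compounds at 15 concentrations (0.76% DMSO final). Viability by CellTiter-Glo luminescence after 30 min at room temperature.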

[4] = qHTS RealTime-Glo MT Cell Viability Assay in HepG2 cells - 24 hour (AID 1224867); note: nearly all actives have a fitted effect of over 50% in size
Outline: (§1)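 Luminescence read-out: viable HepG2 cells reduce a prosubstrate to a NanoLuc substrate, giving a signal proportional to live cell number. Reads taken at 0, 8, 16, 24, 32 and 40 h of compound exposure at 37 C.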

[5] = qHTS RealTime-Glo MT Cell Viability Assay in HEK293 cells - 32 hour (AID 1224868); note: nearly all actives have a fitted effect of over 50% in size; note: potency is the fitted concentration of half-maximal effect
Outline: (§2)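 Nonlytic real-time viability readout: viable cells convert prosubstrate to NanoLuc substrate, giving luminescence proportional to live cell number. HEK293, 600 cells/well, compound added after 5 h, continuous culture at 37 C.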

[6] = A CellTox Green Cytotoxicity Assay to monitor cytotoxicity in HEK293 cells - 0 hour (AID 1224869); note: nearly all actives have a fitted effect of over 50% in size
Outline: (§3)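 Dead-cell fluorescence measured kinetically: asymmetric cyanine dye, HEK293, 600 cells/well, 5 h settle, 23 nL cpd/DMSO, 37 C, reads 0–40 h every 8 h.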

[7] = qHTS RealTime-Glo MT Cell Viability Assay in HepG2 cells - 40 hour (AID 1224870); note: nearly all actives have a fitted effect of over 50% in size
Outline: (§4)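 HepG2 cells mixed with RealTime-Glo MT reagents (NanoLuc plus cell-permeant prosubstrate) were seeded at 600 cells/well, incubated 5 h at 37 C/5% CO2, then pinned with compounds in DMSO; nonlytic luminescence tracked viability during 40 h treatment.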

[8] = A CellTox Green Cytotoxicity Assay to monitor cytotoxicity in HEK293 cells - 40 hour (AID 1224871); note: nearly all actives have a fitted effect of over 45% in size; note: potency is the fitted concentration of half-maximal effect
Outline: as §3

[9] = qHTS RealTime-Glo MT Cell Viability Assay in HEK293 cells - 16 hour (AID 1224872); note: nearly all actives have a fitted effect of over 50% in size; note: potency is the fitted concentration of half-maximal effect
Outline: as §2

[10] = qHTS RealTime-Glo MT Cell Viability Assay in HepG2 cells - 8 hour (AID 1224873); note: nearly all actives have a fitted effect of over 55% in size
Outline: as §4

[11] = qHTS RealTime-Glo MT Cell Viability Assay in HEK293 cells - 40 hour (AID 1224874); details: RealTime-Glo luminescence; max response: stronger effect = lower value; note: nearly all actives have a fitted effect of over 50% in size; note: potency is the fitted concentration of half-maximal effect
Outline: (§5)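 600 HEK293 cells per well, dispensed already mixed with RealTime-Glo MT reagents. Compound dosing came 5 h later. The same wells were read for luminescence at 0, 8, 16, 24, 32 and 40 h of exposure at 37 C.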

[12] = A CellTox Green Cytotoxicity Assay to monitor cytotoxicity in HEK293 cells - 24 hour (AID 1224875); note: nearly all actives have a fitted effect of over 45% in size
Outline: as §3

[13] = A CellTox Green Cytotoxicity Assay to monitor cytotoxicity in HepG2 cells - 16 hour (AID 1224876); note: nearly all actives have a fitted effect of over 45% in size
Outline: (§6)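 First, HepG2 cells (600/well) mixed with reagent were plated; second, after 5 h at 37 C they received compounds via pintool; third, fluorescence was measured at 0 h through 40 h at 8 h intervals.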

[14] = qHTS RealTime-Glo MT Cell Viability Assay in HepG2 cells - 32 hour (AID 1224877); note: nearly all actives have a fitted effect of over 55% in size
Outline: as §1

[15] = A CellTox Green Cytotoxicity Assay to monitor cytotoxicity in HepG2 cells - 24 hour (AID 1224878); note: nearly all actives have a fitted effect of over 45% in size
Outline: as §6

[16] = A CellTox Green Cytotoxicity Assay to monitor cytotoxicity in HepG2 cells - 40 hour (AID 1224879); note: nearly all actives have a fitted effect of over 40% in size; note: potency is the fitted concentration of half-maximal effect
Outline: as §6

[17] = qHTS RealTime-Glo MT Cell Viability Assay in HEK293 cells - 0 hour (AID 1224880)
Outline: as §5

[18] = A CellTox Green Cytotoxicity Assay to monitor cytotoxicity in HEK293 cells - 32 hour (AID 1224881); note: nearly all actives have a fitted effect of over 40% in size
Outline: as §3

[19] = qHTS assay to identify small molecule agonists of the estrogen related receptor (ERR) signaling pathway from Tox21 library (AID 1224849; calls by dose curve; note: nearly all actives have a fitted effect of over 15% in size); details: ERR reporter cell line, ONE-Glo luciferase, 18 h
Outline: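 Quantitative HTS in agonist format: NTP ERR cell line, compounds transferred in DMSO after 6 h plating, 18 h incubation at 37 C, ONE-Glo luminescence endpoint.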

[20] = qHTS assay to identify small molecule antagonists of the estrogen related receptor (ERR) signaling pathway from Tox21 library (AID 1224848)
Outline: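 First, 2,000 ERR cells per well were plated and held 6 h at 37 C/5% CO2. Next, compounds in DMSO were pinned in and left 18 h at 37 C. Finally, ONE-Glo was added and luminescence read after 30 min at room temperature.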

CCCCCNCCCCC
Potency [1]: inactive | outcome [2]: inactive | Potency [3]: inactive | Potency [4]: inactive | Potency [5]: inactive | Potency [6]: inactive | Potency [7]: inactive | Potency [8]: inactive | Potency [9]: inactive | Potency [10]: inactive | max response [11]: 4.14% (inactive) and 0.383% (inactive) | Potency [12]: inactive | Potency [13]: inactive | Potency [14]: inactive | Potency [15]: inactive | Potency [16]: inactive | Potency [17]: inactive | Potency [18]: inactive

CC1(C)C(=O)N(Cl)C(=O)N1Cl
Potency [1]: inactive | outcome [2]: inactive | Potency [3]: inactive | Potency [4]: inactive | Potency [5]: inactive | Potency [6]: inactive | Potency [7]: inactive | Potency [8]: inactive | Potency [9]: inactive | Potency [10]: inactive | max response [11]: 1.41% (inactive) and 7.94% (inactive) | Potency [12]: inactive | Potency [13]: inactive | Potency [14]: inactive | Potency [15]: inactive | Potency [16]: inactive | Potency [17]: inactive | Potency [18]: inactive

OCC(O)CS (stereo not drawn)
Potency [1]: inactive | outcome [2]: inactive | Potency [3]: inactive | Potency [4]: inactive | Potency [6]: inactive | Potency [7]: inactive | Potency [8]: inactive | Potency [9]: inactive | Potency [10]: inactive | max response [11]: 14.9% (inactive) and 3.08% (inactive) | Potency [12]: inactive | Potency [13]: inactive | Potency [14]: inactive | Potency [15]: inactive | Potency [16]: inactive | Potency [17]: inactive | Potency [18]: inactive

O=c1n(CCCN2CCN(c3cccc(Cl)c3)CC2)nc2ccccn12
Potency [1]: inactive | Potency [3]: inactive | activity change, positive = activation ([19]; at 42.5 µM (top of the series)): -14.9% (inactive) | activity change, positive = activation ([19]; at 92.4 µM (top of the series)): -28.6% (inactive) | Potency [4]: inactive | Potency [5]: 13.8 µM (active) and 9.52 µM (active) | Potency [6]: inactive | Potency [7]: inactive | Potency [8]: inactive | Potency [9]: 12.3 µM (active) and 9.52 µM (active) | Potency [10]: inactive | Potency [11]: 13.8 µM (active) and 9.52 µM (active) | Potency [12]: inactive | Potency [13]: inactive | Potency [14]: inactive | Potency [15]: inactive | Potency [16]: inactive | Potency [17]: inactive | Potency [18]: inactive

c1cnc2c(c1)ccc1cccnc12
Potency [1]: 6.35 µM (active) | Potency [3]: 80.8 µM (active) and inactive | Potency [20]: 1.23 µM (active) and 1.09 µM (active) and 1.54 µM (active) | activity change, positive = activation ([19]; at 92.4 µM (top of the series)): -72.1% (inactive) and -45.5% (inactive) and -63.4% (inactive) | Potency [4]: inactive | Potency [6]: inactive | Potency [7]: inactive | Potency [8]: 49.4 µM (active) and 43.6 µM (active) and inactive | Potency [9]: 11 µM (active) | Potency [10]: inactive | Potency [11]: 3.12 µM (active) and 7.76 µM (active) and 6.92 µM (active) | Potency [12]: inactive | Potency [13]: inactive | Potency [14]: inactive | Potency [15]: inactive | Potency [16]: 44.1 µM (active) and inactive | Potency [18]: inactive

OC1CCCCC1
Potency [1]: inactive | outcome [2]: inactive | Potency [3]: inactive | Potency [4]: inactive | Potency [6]: inactive | Potency [7]: inactive | Potency [8]: inactive | Potency [9]: inactive | Potency [10]: inactive | max response [11]: 6.11% (inactive) and 1.84% (inactive) | Potency [12]: inactive | Potency [13]: inactive | Potency [14]: inactive | Potency [15]: inactive | Potency [16]: inactive | Potency [17]: inactive | Potency [18]: inactive

O=C1O[C@H]([C@H](O)CO)C(O)=C1O
Potency [1]: inactive | outcome [2]: inactive | Potency [3]: inactive | Potency [4]: inactive | Potency [6]: inactive | Potency [7]: inactive | Potency [8]: inactive | Potency [9]: inactive | Potency [10]: inactive | max response [11]: 0.913% (inactive) and 0.152% (inactive) | Potency [12]: inactive | Potency [13]: inactive | Potency [14]: inactive | Potency [15]: inactive | Potency [16]: inactive | Potency [18]: inactive

CC(=O)CC(=O)N(C)C
Potency [1]: inactive | outcome [2]: inactive | Potency [3]: inactive | Potency [4]: inactive | Potency [6]: inactive | Potency [7]: inactive | Potency [8]: inactive | Potency [9]: inactive | Potency [10]: inactive | max response [11]: 0.701% (inactive) and 6.53% (inactive) | Potency [12]: inactive | Potency [13]: inactive | Potency [14]: inactive | Potency [15]: inactive | Potency [16]: inactive | Potency [17]: inactive | Potency [18]: inactive

CCc1cccc(O)c1
Potency [1]: inactive | outcome [2]: inactive | Potency [3]: inactive | Potency [4]: inactive | Potency [6]: inactive | Potency [7]: inactive | Potency [8]: inactive | Potency [9]: inactive | Potency [10]: inactive | max response [11]: -1.01% (inactive) and 0% (inactive) | Potency [13]: inactive | Potency [14]: inactive | Potency [15]: inactive | Potency [16]: inactive | Potency [18]: inactive

Cc1nnc(NS(=O)(=O)c2ccc(N)cc2)s1
Potency [1]: inactive | Potency [3]: inactive | Potency [4]: inactive | Potency [5]: inactive | Potency [6]: inactive | Potency [7]: inactive | Potency [8]: inactive | Potency [9]: inactive | Potency [10]: inactive | max response [11]: -1.44% (inactive) and 9.25% (inactive) | Potency [12]: inactive | Potency [13]: inactive | Potency [14]: inactive | Potency [15]: inactive | Potency [16]: inactive | Potency [17]: inactive | Potency [18]: inactive

CN1Cc2c(N)cccc2C(c2ccccc2)C1 (stereo not drawn)
Potency [1]: inactive | Potency [3]: inactive | Potency [4]: inactive | Potency [6]: inactive | Potency [7]: inactive | Potency [8]: inactive | Potency [9]: inactive | Potency [10]: inactive | max response [11]: -23.8% (inactive) and -3.82% (inactive) | Potency [12]: inactive | Potency [13]: inactive | Potency [14]: inactive | Potency [15]: inactive | Potency [16]: inactive | Potency [18]: inactive

N[C@@H](Cc1cc(I)c(Oc2ccc(O)c(I)c2)c(I)c1)C(=O)O
outcome [2]: inactive | Potency [3]: inactive | Potency [4]: inactive | Potency [6]: inactive | Potency [7]: inactive | Potency [8]: inactive | Potency [9]: inactive | Potency [10]: inactive | max response [11]: -20.1% (inactive) and -17.6% (inactive) | Potency [12]: inactive | Potency [13]: inactive | Potency [14]: inactive | Potency [15]: inactive | Potency [16]: inactive | Potency [18]: inactive

O=C(Cl)c1ccc(C(=O)Cl)cc1
Potency [1]: inactive | outcome [2]: inactive | Potency [3]: inactive | Potency [4]: inactive | Potency [6]: inactive | Potency [7]: inactive | Potency [8]: inactive | Potency [9]: inactive | Potency [10]: inactive | max response [11]: -18.9% (inactive) and 3.42% (inactive) | Potency [13]: inactive | Potency [14]: inactive | Potency [15]: inactive | Potency [16]: inactive | Potency [17]: inactive | Potency [18]: inactive

OCC(CO)(CO)CO
Potency [1]: inactive | outcome [2]: inactive | Potency [3]: inactive | Potency [4]: inactive | Potency [6]: inactive | Potency [7]: inactive | Potency [8]: inactive | Potency [9]: inactive | Potency [10]: inactive | max response [11]: 2.43% (inactive) and 2.9% (inactive) | Potency [13]: inactive | Potency [14]: inactive | Potency [15]: inactive | Potency [16]: inactive | Potency [17]: inactive | Potency [18]: inactive

Reference: PubChem BioAssay (Tox21)
